# Data published in PubChem BioAssay.
# The source made the active and inactive calls.
# What was measured:
# [1] = tested on: PRMT1 (protein arginine N-methyltransferase 1); test: small molecules binding arginine methyltransferase PRMT1 – biochemical, small-molecule microarray, 635 nm fluorescence, primary screen (AID 1088); details: higher = more signal;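 further: binding of Prmt1 protein to compounds spotted on small-molecule microarray slides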
# [2] = growth effects on S. cerevisiae YJM789 – YJM789 clinical isolate, OD600, 24 h, basal, primary screen (AID 1089); details: higher = more signal, called active from +8 up or from −8 down;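 further: growth of clinical yeast isolate S. cerevisiae YJM 789 seeded 1000 cells per well; test concentration not given here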
# [3] = S. pombe growth modifiers, basal conditions – strain 972, OD600, 24 h, no modulator, primary screen (AID 1090);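 further: basal condition with compound alone and no growth modifier present; test concentration not given here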; details: S. pombe 972 growth, higher = more signal, called active from +8 up or from −8 down
# [4] = budding yeast growth modifiers under rapamycin – strain BY4716, OD600, 96 h, primary screen (AID 1091); further: test concentration not given here; details: S. cerevisiae BY4716 + rapamycin, higher = more signal, called active from +8 up or from −8 down
# [5] = target: Torsin-1A-interacting protein 2 (Homo sapiens) (UniProt Q8NFQ8); test: small molecules binding lysate-expressed LULL1 – cell lysate, human LULL1 lysate, 635/667 nm fluorescence, primary screen (AID 1092); details: small-molecule microarray, hLULL1 lysate binding, 635 nm fluorescence; higher = more signal;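 further: probe is lysate of COS7 cells overexpressing human LULL1; score merges per-feature 667 nm fluorescence with signal-to-noise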
# Chain of Torsin-1A-interacting protein 2 (Homo sapiens) (Q8NFQ8 whole entry, looked up): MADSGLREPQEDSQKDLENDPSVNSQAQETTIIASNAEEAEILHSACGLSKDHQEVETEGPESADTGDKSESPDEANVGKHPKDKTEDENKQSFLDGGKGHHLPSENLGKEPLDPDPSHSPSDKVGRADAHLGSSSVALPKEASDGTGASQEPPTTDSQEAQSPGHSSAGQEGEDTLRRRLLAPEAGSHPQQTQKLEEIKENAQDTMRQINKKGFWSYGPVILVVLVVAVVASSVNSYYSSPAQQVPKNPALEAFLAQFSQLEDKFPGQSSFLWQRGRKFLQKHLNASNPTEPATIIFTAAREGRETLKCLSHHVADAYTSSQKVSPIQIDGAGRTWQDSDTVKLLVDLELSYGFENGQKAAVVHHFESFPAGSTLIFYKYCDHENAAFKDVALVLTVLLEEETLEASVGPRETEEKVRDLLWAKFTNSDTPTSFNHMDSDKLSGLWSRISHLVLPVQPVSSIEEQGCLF
# [6] = optical density change of DRC41 E. coli – strain DRC41, OD650, 24 h, E. coli filamentation project, primary screen (AID 1093);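 further: MC1000 strain lacking acrAB efflux and sulA so SOS filamentation is blocked; test concentration not given here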; details: E. coli DRC41 growth, higher = more signal, called active from +8 up or from −8 down
# [7] = probe aLefty2 binding to arrayed compounds – biochemical, biotinylated probe, 635/667 nm fluorescence, primary screen (AID 1094); details: small-molecule microarray, higher = more signal;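 further: score merges spot fluorescence near 667 nm with spot signal-to-noise ratio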
# [8] = tested on: Noggin (protein binding on small-molecule microarray); test: small molecules binding Noggin protein – biochemical, 635/667 nm fluorescence, primary screen (AID 1095); details: 635 nm fluorescence, higher = more signal;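 further: score merges 667 nm feature fluorescence with signal to noise over triplicate slides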
# [9] = target: Neurogenic locus notch homolog protein 3 (Homo sapiens) (UniProt Q9UM47); test: small molecules binding NOTCH3 protein – biochemical, 635/667 nm fluorescence, primary screen (AID 1096); details: small-molecule microarray, 635 nm fluorescence, higher = more signal
# Chain of Neurogenic locus notch homolog protein 3 (Homo sapiens) (Q9UM47 whole entry, looked up): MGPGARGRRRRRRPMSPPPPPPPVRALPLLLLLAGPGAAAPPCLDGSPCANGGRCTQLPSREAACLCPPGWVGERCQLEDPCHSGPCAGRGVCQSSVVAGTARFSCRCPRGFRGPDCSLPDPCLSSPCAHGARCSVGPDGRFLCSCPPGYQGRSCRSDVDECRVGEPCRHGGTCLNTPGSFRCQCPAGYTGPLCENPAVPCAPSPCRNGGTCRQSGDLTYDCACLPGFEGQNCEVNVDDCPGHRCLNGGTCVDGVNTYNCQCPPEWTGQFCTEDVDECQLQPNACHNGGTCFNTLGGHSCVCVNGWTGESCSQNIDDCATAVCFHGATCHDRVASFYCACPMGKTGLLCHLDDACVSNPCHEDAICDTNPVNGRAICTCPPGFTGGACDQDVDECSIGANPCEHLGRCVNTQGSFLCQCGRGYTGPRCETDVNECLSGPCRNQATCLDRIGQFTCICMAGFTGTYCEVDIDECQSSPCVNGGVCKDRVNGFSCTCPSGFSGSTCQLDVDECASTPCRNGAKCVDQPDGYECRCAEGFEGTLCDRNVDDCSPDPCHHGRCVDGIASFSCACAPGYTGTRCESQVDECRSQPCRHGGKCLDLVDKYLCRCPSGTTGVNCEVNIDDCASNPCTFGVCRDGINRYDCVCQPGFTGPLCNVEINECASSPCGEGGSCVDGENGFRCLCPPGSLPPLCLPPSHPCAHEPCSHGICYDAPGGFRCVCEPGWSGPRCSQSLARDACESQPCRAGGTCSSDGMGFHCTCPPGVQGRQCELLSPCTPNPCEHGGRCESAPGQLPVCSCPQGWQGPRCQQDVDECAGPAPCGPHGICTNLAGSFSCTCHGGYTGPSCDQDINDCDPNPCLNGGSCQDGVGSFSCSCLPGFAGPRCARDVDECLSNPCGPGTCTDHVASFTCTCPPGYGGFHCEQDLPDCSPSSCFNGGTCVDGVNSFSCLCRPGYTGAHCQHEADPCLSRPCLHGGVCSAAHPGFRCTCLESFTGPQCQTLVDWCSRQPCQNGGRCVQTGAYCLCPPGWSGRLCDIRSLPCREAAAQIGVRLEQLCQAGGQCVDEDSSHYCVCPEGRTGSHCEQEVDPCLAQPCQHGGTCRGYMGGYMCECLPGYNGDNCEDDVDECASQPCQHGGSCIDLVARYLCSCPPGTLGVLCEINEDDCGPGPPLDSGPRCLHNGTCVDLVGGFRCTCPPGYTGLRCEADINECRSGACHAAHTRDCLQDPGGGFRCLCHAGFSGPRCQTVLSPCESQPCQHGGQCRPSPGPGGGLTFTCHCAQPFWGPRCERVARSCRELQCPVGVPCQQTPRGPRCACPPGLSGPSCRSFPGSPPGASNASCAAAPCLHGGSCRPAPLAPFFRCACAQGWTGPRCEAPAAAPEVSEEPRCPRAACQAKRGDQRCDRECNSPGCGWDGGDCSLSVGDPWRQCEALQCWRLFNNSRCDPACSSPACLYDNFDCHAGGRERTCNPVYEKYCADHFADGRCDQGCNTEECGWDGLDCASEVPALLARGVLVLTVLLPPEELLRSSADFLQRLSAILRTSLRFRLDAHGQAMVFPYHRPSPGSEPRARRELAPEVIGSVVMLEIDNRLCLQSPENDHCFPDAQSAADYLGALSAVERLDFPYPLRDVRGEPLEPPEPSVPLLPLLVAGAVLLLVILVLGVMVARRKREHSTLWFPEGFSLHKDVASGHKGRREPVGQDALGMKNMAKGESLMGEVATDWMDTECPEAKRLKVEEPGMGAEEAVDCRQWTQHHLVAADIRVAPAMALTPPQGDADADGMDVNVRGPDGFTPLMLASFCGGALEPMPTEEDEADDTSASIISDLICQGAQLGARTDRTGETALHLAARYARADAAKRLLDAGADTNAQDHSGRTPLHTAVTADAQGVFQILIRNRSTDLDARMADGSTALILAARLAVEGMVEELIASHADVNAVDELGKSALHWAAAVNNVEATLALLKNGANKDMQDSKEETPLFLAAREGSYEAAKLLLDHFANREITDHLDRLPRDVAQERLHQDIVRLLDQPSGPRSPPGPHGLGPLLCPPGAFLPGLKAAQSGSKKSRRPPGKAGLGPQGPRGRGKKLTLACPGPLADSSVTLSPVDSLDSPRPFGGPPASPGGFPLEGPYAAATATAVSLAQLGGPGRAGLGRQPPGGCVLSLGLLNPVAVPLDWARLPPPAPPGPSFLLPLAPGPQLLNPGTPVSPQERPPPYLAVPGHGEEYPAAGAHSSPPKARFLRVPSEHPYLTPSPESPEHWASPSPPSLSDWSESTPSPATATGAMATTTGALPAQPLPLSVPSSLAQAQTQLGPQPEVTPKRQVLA
# [10] = probe aEGFR binding to arrayed compounds – biochemical, biotinylated probe, 635/667 nm fluorescence, primary screen (AID 1097); details: small-molecule microarray, higher = more signal;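 further: probe is a biotinylated anti-EGFR antibody binding compounds printed on slides; score combines fluorescence near 667 nm and signal to noise of each spot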
SMILES,composite z-score [1],z-score [2],z-score [3],z-score [4],composite z-score [5],z-score [6],composite z-score [7],composite z-score [8],composite z-score [9],composite z-score [10]
Cc1ccc(S(=O)(=O)N[C@@H]2COC(=O)[C@H](C)COC(=O)CC=C[C@H]2C)cc1,-0.365,1.4 (inactive),1.05 (inactive),1.2 (inactive),-0.366,-0.234 (inactive),-0.18,0.984,0.566,-0.215
CCCCCCc1nc(CCCc2cc3c(c(CCCCCC)n2)[Si](C(C)C)(C(C)C)O[C@H]3c2ccccc2)cc2c1[Si](C(C)C)(C(C)C)O[C@H]2c1ccccc1,0.0913,-0.449 (inactive),-0.643 (inactive),-0.146 (inactive),-0.769,-1.43 (inactive),-0.233,0.522,0.279,-0.11
COc1ccc(COC(=O)NN=C2C[C@@H](O)[C@@H](O)[C@@H]3[C@@H]4C(=O)N(Cc5ccc6c(c5)OCO6)C(=O)[C@@H]4CC[C@@H]23)cc1,-0.291,-1.65 (inactive),-0.654 (inactive),-0.731 (inactive),0.529,-0.486 (inactive),0.63,-0.666,-0.303,-0.187
CCc1cc2c(nc1CC)CCN(CCC(C)=NO[C@@H](C)c1cc(-c3c(C)cc(C)cc3C)no1)C2,0.608,-0.889 (inactive),-6.86 (inactive),-1.26 (inactive),0.468,-0.0254 (inactive),-0.0765,0.343,-1.5,-0.172
CC(CCN1CCc2nc(-c3ccccc3)c(-c3ccccc3)cc2C1)=NOC(C)CN1CCCCc2nc(C)c(C)cc21 (stereo not given),0.948,-1.03 (inactive),-3.01 (inactive),-3.08 (inactive),1.53,0.74 (inactive),-0.0813,0.454,0.905,-0.0565
CC(C)OC(=O)C=C1C[C@@H](c2ccc(C#N)cc2)O[C@@H](c2ccc(C#N)cc2)O1,1.55,0.149 (inactive),-2.93 (inactive),1.01 (inactive),3.36,0.554 (inactive),0.314,0.747,1.06,0.11
O=C1[C@H]2[C@H]3[C@H](O)[C@H](O)CC(=NO[C@@H]4O[C@H](CO)[C@@H](O)[C@H](O)[C@H]4O)[C@H]3CC[C@H]2C(=O)N1Cc1ccc2c(c1)OCO2,0.661,0.827 (inactive),0.918 (inactive),-0.297 (inactive),2.14,0.529 (inactive),0.0835,-0.246,-0.133,-0.17
